Reference: ChEMBL document CHEMBL1961873, “Compounds: GSK PKIS; Assays: Nanosyn kinase panel” (2012)

Tests used:
[1] = target: T1, Tyrosine-protein kinase receptor TYRO3 (Homo sapiens) (UniProt Q06418); settings: at 1 µM
T1 sequence (whole entry): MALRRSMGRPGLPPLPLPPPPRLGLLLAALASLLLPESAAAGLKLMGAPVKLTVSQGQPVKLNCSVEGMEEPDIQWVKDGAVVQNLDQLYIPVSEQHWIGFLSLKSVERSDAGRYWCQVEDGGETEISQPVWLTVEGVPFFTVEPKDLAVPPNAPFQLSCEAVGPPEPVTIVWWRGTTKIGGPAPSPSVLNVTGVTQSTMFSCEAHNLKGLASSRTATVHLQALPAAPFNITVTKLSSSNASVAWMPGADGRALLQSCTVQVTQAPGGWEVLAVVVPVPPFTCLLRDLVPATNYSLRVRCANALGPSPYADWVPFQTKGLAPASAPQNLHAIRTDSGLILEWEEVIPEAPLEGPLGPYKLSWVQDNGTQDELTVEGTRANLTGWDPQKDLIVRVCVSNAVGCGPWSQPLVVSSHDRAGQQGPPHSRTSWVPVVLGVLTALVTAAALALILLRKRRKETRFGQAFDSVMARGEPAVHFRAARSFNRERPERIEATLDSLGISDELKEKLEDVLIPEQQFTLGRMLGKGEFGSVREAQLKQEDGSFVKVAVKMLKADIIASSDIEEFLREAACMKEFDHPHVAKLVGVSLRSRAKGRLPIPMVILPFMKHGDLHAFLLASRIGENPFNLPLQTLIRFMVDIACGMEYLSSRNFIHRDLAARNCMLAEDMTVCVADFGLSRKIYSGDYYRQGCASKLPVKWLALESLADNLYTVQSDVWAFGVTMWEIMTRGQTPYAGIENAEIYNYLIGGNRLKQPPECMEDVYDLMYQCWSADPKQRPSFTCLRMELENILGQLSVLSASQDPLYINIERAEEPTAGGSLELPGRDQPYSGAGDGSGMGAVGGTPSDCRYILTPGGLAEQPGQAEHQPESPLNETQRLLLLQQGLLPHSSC

[2] = target: Tyrosine-protein kinase Yes (Homo sapiens) (UniProt P07947); settings: at 0.1 µM
Sequence of Tyrosine-protein kinase Yes (Homo sapiens) (P07947 2-543 limits assumed): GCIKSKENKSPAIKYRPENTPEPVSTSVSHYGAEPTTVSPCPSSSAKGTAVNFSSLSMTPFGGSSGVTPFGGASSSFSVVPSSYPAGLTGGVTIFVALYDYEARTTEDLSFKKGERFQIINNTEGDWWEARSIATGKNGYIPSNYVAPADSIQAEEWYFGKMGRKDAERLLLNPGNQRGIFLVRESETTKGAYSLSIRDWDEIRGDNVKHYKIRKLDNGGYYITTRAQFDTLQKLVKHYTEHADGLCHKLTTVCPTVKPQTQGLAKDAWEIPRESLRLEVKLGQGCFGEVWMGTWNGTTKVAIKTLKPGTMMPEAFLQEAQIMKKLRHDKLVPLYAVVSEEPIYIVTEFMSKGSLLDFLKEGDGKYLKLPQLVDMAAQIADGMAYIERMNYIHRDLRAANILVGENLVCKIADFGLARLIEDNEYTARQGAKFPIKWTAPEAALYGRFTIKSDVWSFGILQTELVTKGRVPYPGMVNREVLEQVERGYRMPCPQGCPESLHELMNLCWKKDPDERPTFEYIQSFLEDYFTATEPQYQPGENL

[3] = target: Tyrosine-protein kinase Yes (Homo sapiens) (UniProt P07947); settings: at 1 µM
[4] = target: T2, Tyrosine-protein kinase ZAP-70 (Homo sapiens) (UniProt P43403); settings: at 0.1 µM
T2 sequence (whole entry): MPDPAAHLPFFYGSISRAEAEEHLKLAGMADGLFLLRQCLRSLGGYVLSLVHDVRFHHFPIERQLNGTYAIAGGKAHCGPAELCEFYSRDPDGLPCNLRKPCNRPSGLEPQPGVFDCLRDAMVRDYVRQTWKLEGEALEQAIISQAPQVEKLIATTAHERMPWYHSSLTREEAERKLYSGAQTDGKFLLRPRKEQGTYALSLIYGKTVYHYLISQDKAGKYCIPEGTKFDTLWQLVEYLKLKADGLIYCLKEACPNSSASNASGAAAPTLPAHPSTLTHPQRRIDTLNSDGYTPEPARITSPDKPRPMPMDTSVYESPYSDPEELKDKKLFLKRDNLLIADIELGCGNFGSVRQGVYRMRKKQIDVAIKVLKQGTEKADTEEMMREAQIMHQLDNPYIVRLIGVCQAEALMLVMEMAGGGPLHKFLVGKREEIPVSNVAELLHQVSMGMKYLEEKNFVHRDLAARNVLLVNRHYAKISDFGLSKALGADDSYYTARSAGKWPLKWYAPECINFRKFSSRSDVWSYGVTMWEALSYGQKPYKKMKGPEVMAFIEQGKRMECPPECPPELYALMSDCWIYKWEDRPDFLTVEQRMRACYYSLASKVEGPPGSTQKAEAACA

[5] = target: T2, Tyrosine-protein kinase ZAP-70 (Homo sapiens); settings: at 1 µM
[6] = target: Serine/threonine-protein kinase B-raf (Homo sapiens) (UniProt P15056); settings: at 0.1 µM
Sequence of Serine/threonine-protein kinase B-raf (Homo sapiens) (P15056 whole entry): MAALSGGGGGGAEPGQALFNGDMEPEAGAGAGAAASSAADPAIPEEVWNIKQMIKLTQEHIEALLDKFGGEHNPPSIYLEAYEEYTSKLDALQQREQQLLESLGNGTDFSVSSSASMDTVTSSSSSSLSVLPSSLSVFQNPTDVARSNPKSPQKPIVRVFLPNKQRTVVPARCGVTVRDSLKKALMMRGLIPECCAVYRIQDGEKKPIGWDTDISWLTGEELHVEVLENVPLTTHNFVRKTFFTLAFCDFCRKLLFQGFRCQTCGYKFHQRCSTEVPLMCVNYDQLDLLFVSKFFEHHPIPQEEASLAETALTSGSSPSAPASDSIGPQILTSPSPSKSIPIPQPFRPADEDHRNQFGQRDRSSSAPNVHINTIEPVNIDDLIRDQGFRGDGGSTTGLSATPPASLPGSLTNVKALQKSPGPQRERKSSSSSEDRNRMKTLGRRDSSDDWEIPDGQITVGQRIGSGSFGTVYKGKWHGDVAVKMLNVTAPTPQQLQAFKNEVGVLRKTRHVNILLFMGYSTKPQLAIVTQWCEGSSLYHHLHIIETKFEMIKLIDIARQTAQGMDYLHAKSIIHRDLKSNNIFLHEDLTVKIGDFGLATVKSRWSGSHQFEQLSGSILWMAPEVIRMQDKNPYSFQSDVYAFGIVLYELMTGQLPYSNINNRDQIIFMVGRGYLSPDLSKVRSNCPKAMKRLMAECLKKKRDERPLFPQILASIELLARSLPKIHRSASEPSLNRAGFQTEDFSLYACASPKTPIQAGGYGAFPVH

[7] = target: Serine/threonine-protein kinase B-raf (Homo sapiens) (UniProt P15056); settings: at 1 µM
[8] = tested on: Serine/threonine-protein kinase B-raf (Homo sapiens), P15056 [V600E]; settings: at 0.1 µM
Sequence of Serine/threonine-protein kinase B-raf (Homo sapiens), P15056 [V600E] (P15056 whole entry V600E): as the sequence (P15056 whole entry) above, with V600E counted along it

[9] = tested on: Serine/threonine-protein kinase B-raf (Homo sapiens), P15056 [V600E]; settings: at 1 µM
[10] = target: RAF proto-oncogene serine/threonine-protein kinase (Homo sapiens) (UniProt P04049); settings: at 0.1 µM
Sequence of RAF proto-oncogene serine/threonine-protein kinase (Homo sapiens) (P04049 whole entry): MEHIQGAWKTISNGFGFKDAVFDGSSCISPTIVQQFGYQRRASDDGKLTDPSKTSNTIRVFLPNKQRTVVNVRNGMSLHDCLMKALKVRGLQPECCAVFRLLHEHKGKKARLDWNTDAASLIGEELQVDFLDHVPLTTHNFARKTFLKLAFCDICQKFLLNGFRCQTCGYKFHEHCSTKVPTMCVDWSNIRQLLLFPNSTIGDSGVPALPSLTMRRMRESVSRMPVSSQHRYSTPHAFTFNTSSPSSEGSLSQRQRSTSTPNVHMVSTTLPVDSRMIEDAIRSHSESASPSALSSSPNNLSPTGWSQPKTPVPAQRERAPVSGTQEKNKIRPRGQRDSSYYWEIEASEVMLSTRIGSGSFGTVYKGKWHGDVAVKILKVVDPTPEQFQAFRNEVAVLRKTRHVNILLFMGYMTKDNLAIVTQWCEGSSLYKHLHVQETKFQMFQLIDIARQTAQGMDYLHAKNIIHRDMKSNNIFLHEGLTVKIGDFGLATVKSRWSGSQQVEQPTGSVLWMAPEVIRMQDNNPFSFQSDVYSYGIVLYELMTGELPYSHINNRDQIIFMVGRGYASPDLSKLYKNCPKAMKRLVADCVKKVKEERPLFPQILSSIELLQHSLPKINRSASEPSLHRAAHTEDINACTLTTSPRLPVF

[11] = target: RAF proto-oncogene serine/threonine-protein kinase (Homo sapiens) (UniProt P04049); settings: at 1 µM
[12] = target: T3, Interleukin-1 receptor-associated kinase 4 (Homo sapiens) (UniProt Q9NWZ3); settings: at 0.1 µM
T3 sequence (whole entry): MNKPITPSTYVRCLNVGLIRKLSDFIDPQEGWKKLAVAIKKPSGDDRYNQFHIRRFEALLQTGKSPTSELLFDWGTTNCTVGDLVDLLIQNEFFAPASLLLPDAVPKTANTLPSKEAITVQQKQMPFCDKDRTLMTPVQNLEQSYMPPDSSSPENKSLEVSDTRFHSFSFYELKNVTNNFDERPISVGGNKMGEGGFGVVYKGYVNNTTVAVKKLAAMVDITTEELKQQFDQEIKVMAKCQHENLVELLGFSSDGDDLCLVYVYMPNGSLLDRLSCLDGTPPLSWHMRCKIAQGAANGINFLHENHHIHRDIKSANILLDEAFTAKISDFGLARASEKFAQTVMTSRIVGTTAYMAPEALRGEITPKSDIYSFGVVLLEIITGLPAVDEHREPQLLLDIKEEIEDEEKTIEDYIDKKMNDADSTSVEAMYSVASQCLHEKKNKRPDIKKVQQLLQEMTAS

[13] = target: T3, Interleukin-1 receptor-associated kinase 4 (Homo sapiens); settings: at 1 µM
[14] = target: Leucine-rich repeat serine/threonine-protein kinase 2 (Homo sapiens) (UniProt Q5S007); settings: at 0.1 µM
Sequence of Leucine-rich repeat serine/threonine-protein kinase 2 (Homo sapiens) (Q5S007 whole entry): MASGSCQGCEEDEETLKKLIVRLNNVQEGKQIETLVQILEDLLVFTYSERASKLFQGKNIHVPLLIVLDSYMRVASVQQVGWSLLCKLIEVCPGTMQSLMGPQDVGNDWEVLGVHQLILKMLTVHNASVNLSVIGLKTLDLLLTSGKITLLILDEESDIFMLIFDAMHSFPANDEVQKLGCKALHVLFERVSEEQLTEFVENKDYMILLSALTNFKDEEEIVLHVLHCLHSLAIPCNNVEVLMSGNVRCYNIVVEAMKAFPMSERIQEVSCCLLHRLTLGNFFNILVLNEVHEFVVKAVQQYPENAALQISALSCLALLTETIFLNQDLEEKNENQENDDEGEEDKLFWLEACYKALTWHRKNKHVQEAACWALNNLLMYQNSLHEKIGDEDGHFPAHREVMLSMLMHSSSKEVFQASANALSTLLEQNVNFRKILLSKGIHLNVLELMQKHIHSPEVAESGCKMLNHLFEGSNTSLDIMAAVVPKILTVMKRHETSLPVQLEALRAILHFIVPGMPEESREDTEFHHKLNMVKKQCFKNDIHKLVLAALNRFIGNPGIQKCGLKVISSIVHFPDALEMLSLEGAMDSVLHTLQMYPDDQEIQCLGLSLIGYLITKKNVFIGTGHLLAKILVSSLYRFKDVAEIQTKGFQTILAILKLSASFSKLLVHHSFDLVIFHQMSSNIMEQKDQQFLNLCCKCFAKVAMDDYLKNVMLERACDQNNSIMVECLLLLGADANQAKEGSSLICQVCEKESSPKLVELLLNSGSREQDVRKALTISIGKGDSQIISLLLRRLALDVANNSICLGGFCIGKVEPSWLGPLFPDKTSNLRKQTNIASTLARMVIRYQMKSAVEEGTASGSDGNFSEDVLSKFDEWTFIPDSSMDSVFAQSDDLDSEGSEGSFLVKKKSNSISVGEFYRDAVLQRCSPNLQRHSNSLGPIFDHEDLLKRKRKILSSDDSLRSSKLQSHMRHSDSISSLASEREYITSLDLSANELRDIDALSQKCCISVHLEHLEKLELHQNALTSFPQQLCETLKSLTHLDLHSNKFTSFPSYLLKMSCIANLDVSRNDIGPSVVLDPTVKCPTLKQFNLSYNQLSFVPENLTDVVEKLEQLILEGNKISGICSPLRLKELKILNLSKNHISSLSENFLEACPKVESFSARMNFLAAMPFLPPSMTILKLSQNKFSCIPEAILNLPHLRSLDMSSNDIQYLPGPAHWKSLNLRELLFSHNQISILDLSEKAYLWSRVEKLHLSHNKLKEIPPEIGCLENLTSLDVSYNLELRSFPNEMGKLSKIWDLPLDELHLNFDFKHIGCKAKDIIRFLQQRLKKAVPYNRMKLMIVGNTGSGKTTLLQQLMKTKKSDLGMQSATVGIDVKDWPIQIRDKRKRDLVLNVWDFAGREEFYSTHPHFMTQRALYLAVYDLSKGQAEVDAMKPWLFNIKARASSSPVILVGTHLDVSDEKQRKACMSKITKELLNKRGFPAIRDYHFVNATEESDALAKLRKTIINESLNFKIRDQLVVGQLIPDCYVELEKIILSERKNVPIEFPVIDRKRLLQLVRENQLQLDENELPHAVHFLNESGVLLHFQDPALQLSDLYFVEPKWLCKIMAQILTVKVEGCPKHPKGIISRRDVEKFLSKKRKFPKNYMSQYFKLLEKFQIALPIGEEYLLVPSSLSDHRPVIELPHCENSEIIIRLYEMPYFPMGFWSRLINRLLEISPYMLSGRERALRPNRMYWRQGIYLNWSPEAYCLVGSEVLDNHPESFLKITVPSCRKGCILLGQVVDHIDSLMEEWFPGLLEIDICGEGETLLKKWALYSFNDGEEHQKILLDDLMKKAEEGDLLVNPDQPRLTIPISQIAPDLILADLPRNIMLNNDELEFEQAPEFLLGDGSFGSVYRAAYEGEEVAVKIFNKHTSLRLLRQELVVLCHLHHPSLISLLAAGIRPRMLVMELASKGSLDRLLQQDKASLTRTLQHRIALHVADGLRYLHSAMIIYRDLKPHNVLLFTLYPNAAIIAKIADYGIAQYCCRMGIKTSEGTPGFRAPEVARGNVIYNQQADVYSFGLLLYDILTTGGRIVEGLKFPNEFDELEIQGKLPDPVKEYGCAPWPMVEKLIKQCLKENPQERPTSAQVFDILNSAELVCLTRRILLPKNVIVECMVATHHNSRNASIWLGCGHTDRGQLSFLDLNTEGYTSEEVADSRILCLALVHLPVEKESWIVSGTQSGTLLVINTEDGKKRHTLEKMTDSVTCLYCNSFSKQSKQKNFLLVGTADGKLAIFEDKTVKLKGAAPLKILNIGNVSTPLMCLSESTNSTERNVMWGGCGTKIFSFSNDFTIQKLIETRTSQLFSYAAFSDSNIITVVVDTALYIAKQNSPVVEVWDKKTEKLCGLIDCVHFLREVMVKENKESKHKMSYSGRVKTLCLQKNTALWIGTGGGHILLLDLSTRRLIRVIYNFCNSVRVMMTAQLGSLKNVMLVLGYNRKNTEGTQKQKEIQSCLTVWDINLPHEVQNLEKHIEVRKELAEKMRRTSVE

[15] = target: Leucine-rich repeat serine/threonine-protein kinase 2 (Homo sapiens) (UniProt Q5S007); settings: at 1 µM
[16] = tested on: Leucine-rich repeat serine/threonine-protein kinase 2 (Homo sapiens), Q5S007 [G2019S]; settings: at 0.1 µM
Sequence of Leucine-rich repeat serine/threonine-protein kinase 2 (Homo sapiens), Q5S007 [G2019S] (Q5S007 whole entry G2019S): as the sequence (Q5S007 whole entry) above, with G2019S counted along it

[17] = tested on: Leucine-rich repeat serine/threonine-protein kinase 2 (Homo sapiens), Q5S007 [G2019S]; settings: at 1 µM

Structure (SMILES)	inhibition [1]	inhibition [2]	inhibition [3]	inhibition [4]	inhibition [5]	inhibition [6]	inhibition [7]	inhibition [8]	inhibition [9]	inhibition [10]	inhibition [11]	inhibition [12]	inhibition [13]	inhibition [14]	inhibition [15]	inhibition [16]	inhibition [17]
COc1cc(C=NNc2ncnc3c2cnn3Cc2ccccc2)ccc1O	7.59%	14.6%	30%	2.67%	1.13%	-5.44%	-5.52%	-5.58%	-4.22%	-0.2%	8.55%	1.48%	-1.52%	-2.34%	3.59%	1.06%	10.1%
COc1cccc(-n2ncc3c(N/N=C/c4ccncc4)ncnc32)c1	41.6%	26.7%	73%	2.84%	3.98%	10.3%	21.5%	11%	23.1%	-6.75%	3.93%	2.61%	4.07%	4.32%	16.6%	7.97%	37.4%
Fc1ccc(-c2ncn(C3CCNCC3)c2-c2ccnc(Oc3ccccc3)n2)cc1	0.47%	1.72%	-0.9%	-4.16%	-3.08%	2.53%	4.3%	2.57%	4.15%	-1.35%	1.07%	0.54%	0.35%	-5.14%	-7.49%	-2.28%	-0.98%
COc1cc2c(cc1Nc1nc(Nc3ccsc3C(N)=O)c3cc[nH]c3n1)N(C(=O)CN(C)C)CCC2	–	1.43%	2.18%	-0.11%	1.86%	-0.02%	1.67%	0.32%	0.47%	-0.98%	-4.6%	-1.66%	-1.26%	80.8%	86.2%	63%	61.2%
CCn1c(-c2nonc2N)nc2c(C#CC(C)(C)O)ncc(OC[C@@H]3CCCN3)c21	1.75%	-0.57%	2.07%	–	-0.24%	0.45%	0.01%	0.87%	0.05%	3.13%	0.33%	0.18%	0.53%	0.96%	7.88%	2.98%	12.5%
Nc1nonc1-c1nc2cnccc2n1C1CCCCC1	-0.87%	1.72%	3.33%	-2%	-0.79%	-2.13%	4.56%	-1.6%	5.12%	2.21%	13.7%	2.08%	-1.3%	4.67%	20%	9.49%	45.5%
Cc1cc(-c2ccco2)cc(C)c1/C=C/c1cncc(-c2nn[nH]n2)c1	0.02%	1.68%	6.08%	-1.84%	0.77%	1.61%	1.61%	1.63%	3%	-1.69%	-5.34%	-0.17%	-0.12%	4.45%	8.02%	5.52%	5.78%
CCn1c(-c2nonc2N)nc2c(C#CC(C)(C)O)ncc(OCC3CCNCC3)c21	3.34%	2.71%	6.72%	-3.36%	-3.17%	4.38%	2.78%	4.23%	2.64%	3.07%	1.08%	-1.36%	1.24%	-2.92%	5%	1.31%	16.7%
COc1cccc(COc2cc(-n3cnc4ccccc43)sc2C(N)=O)c1	-0.77%	0.89%	1.25%	-1.78%	0.73%	-0.39%	1.18%	0.3%	1.75%	2.33%	0.06%	-1.12%	-1.16%	2.35%	14.6%	5.15%	31.2%
NC(=O)c1sc(-n2cnc3cc(C(F)(F)F)ccc32)cc1OCc1ccccc1Br	2.02%	2.56%	3.46%	-0.71%	1.87%	3.64%	2.26%	1.31%	2.01%	1.82%	5.05%	0.4%	1.13%	3.39%	6.23%	3.66%	6.47%
CCn1c(-c2nonc2N)nc2c(C#CC(C)(C)O)nc(O[C@@H](CN)c3ccccc3)cc21	6.97%	2.89%	23.8%	0.99%	1.24%	-0.9%	5.48%	-1.97%	6.51%	-3.13%	-0.12%	2.57%	-0.97%	1.02%	12.4%	5.6%	35.9%
NS(=O)(=O)c1ccc(-c2ccc3c(NC(=O)C4CC4)n[nH]c3c2)cc1	13%	0.69%	2.38%	0.78%	0.22%	2.45%	5.35%	2.03%	3.48%	4.2%	9.01%	-1.93%	1.48%	2.77%	2.56%	3.47%	7.51%
NS(=O)(=O)c1ccc(N/C=C2\C(=O)Nc3ccc4ncsc4c32)cc1	24.1%	2.73%	26.7%	-5.22%	5.97%	11%	41%	9.06%	37.5%	-1.4%	0.21%	1.82%	2.58%	17.8%	58.6%	29.4%	58.9%
CCn1c(-c2nonc2N)nc2c(C#CCN)ncc(OCCCN)c21	3.68%	0.61%	3.6%	2.74%	2.46%	-4.66%	-4.6%	-5.05%	-3.78%	2.59%	1.98%	1.9%	-2%	3.78%	5.71%	4.23%	12.1%
